# PubChem BioAssay (Tox21)
# Values without a mark were called inactive. Calls come from the whole dose curve. Records with an inconclusive call do not appear.
# System: not listed separately
# Assay: Nuclear factor erythroid 2-related factor 2/antioxidant responsive element (Nrf2/ARE) small molecule agonists: luciferase reporter gene qHTS assay in human keratinocytes (AID 1919969)
# Conditions: KeratinoSens HaCaT ARE-luciferase, luminescence, 24 h; series mostly up to 92.4 µM; activity, positive = activation: at the top concentration
# % is set by controls: 0 for no effect and ±100 for the full control effect.
# Note: nearly all actives have a fitted effect of over 35% in size.
row,SMILES,"activity, positive = activation"
1,NCCCNCCSP(=O)(O)O,-4.57% [at 8.39 µM]
2,NS(=O)(=O)c1cc2c(cc1Cl)NC(C(Cl)Cl)NS2(=O)=O (stereo unspecified),4.8% [at 42.5 µM]
3,CCOC(=O)[C@H](CCc1ccccc1)N[C@@H](C)C(=O)N1CCC[C@H]1C(=O)O,-3.31% [at 42.5 µM]
4,COC(=O)[C@@H]1[C@H]2C[C@H]3c4[nH]c5ccccc5c4CCN3C[C@@H]2CC[C@@H]1O,-10% [at 42.5 µM]
5,Oc1cccc(O)c1O,-3.42%
6,COc1cc(C(=O)NC2CCCNC2)cc(OC)c1OC (stereo unspecified),4.5% [at 42.5 µM]
7,CCN[C@@H]1C[C@H](N)[C@@H](OC2OC(CN)=CCC2N)[C@H](O)[C@H]1O[C@H]1OC[C@](C)(O)[C@H](NC)[C@H]1O (stereo partly specified),8.13% [at 0.349 µM]
8,O=C(O)CCNC(=O)c1ccccc1,-0.772% [at 42.5 µM]
9,CN1CCN(C(c2ccccc2)c2ccccc2)CC1,-10.1% [at 42.5 µM]
10,CCCN(CCC)C(=O)C(CCC(=O)O)NC(=O)c1ccccc1 (stereo unspecified),-0.134% [at 42.5 µM]
11,CNS(=O)(=O)Cc1ccc2[nH]cc(CCN(C)C)c2c1,-2.81% [at 42.5 µM]
12,CCN(CC)CCNC(=O)c1cc(S(C)(=O)=O)ccc1OC,1.49% [at 42.5 µM]
13,CCOC(=O)[C@H](CCc1ccccc1)N[C@@H](C)C(=O)N1[C@H](C(=O)O)C[C@@H]2CCC[C@@H]21,0.561% [at 42.5 µM]
14,Nc1ccc(S(=O)(=O)NC(=O)c2ccccc2)cc1,0.442% [at 42.5 µM]
15,CN1CCN(c2c(F)cc3c(=O)c(C(=O)O)cn(CCF)c3c2F)CC1,-0.0512% [at 42.5 µM]
16,CCn1cc(C(=O)O)c(=O)c2cnc(N3CCCC3)nc21,0.384% [at 8.39 µM]
17,CCn1cc(C(=O)O)c(=O)c2cc(F)c(N3CCNCC3)cc21,-2.73% [at 42.5 µM]
18,Cc1[nH]cnc1CN1CCc2c(c3ccccc3n2C)C1=O,-8% [at 42.5 µM]
19,CC(C)(C)NCC(O)COc1cccc2c1C[C@H](O)[C@H](O)C2 (stereo partly specified),-5.75% [at 42.5 µM]
20,O=C(Oc1ccccc1C(=O)O)c1ccccc1O,-2.73% [at 42.5 µM]
21,C[n+]1ccccc1/C=N/O,-1.05% [at 42.5 µM]
22,CC12CCC(CC1=O)C2(C)C (stereo unspecified),-2.98%
23,COC(=O)CCc1ccc(OCC(O)CNC(C)C)cc1 (stereo unspecified),0.607% [at 42.5 µM]
24,NCCCCCC(=O)O,-0.0414% [at 42.5 µM]
25,CCOc1cc(N)c(Cl)cc1C(=O)NCC1CN(Cc2ccc(F)cc2)CCO1 (stereo unspecified),14.5% [at 42.5 µM]
26,CCCc1nn(C)c2c(=O)[nH]c(-c3cc(S(=O)(=O)N4CCN(C)CC4)ccc3OCC)nc12,-8.82% [at 42.5 µM]
27,Cc1ccc(S(=O)(=O)NC(=O)NN2CC3CCCC3C2)cc1 (stereo unspecified),-1.99% [at 42.5 µM]

# Biological target: Gonadotropin-releasing hormone receptor (Homo sapiens) (UniProt P30968)
# Sequence (P30968 whole entry, looked up): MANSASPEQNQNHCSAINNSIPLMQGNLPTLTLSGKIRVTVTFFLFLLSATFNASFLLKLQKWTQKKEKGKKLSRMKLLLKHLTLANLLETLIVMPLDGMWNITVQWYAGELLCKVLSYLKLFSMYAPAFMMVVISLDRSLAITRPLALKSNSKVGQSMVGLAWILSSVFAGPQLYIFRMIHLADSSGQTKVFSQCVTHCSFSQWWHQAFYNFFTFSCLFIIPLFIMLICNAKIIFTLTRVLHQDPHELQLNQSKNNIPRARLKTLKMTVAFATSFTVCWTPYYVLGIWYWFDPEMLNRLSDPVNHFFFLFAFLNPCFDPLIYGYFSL
# Assay: Human gonadotropin-releasing hormone receptor (GnRHR) small molecule agonists, calcium flux assay in GnRHR-HEK293 cells (AID 1920063)
# Conditions: calcium flux fluorescence, agonist mode; series mostly up to 57.6 µM; activity change: at the top concentration
# In short: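 We seeded human GnRHR-expressing HEK293 cells for 18 hours, loaded them with calcium dye for an hour at 37 C, added test compounds, and recorded fluorescence intensity kinetically for three minutes.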
row,SMILES,activity change
1,O=c1[nH]c(=O)n([C@H]2C[C@H](O)[C@@H](CO)O2)cc1I,"-0.115% [at 26.4 µM, active compounds read high]"
2,CC[N+](CC)(CC)CCOc1cccc(OCC[N+](CC)(CC)CC)c1OCC[N+](CC)(CC)CC,"0.889% [at 26.4 µM, active compounds read high]"
3,C[N+]1(C)[C@@H]2CC(OC(=O)[C@H](CO)c3ccccc3)C[C@H]1[C@@H]1O[C@@H]12 (stereo partly specified),"0.109% [at 26.4 µM, active compounds read high]"
4,C[C@@H]1C[C@H]2[C@@H]3CCC4=CC(=O)C=C[C@]4(C)[C@@]3(F)[C@@H](O)C[C@]2(C)[C@H]1C(=O)CO,"1.32% [at 26.4 µM, active compounds read high]"
5,C[C@H]1C[C@H]2[C@@H]3CCC4=CC(=O)C=C[C@]4(C)[C@@]3(F)[C@@H](O)C[C@]2(C)[C@@]1(O)C(=O)COP(=O)(O)O,-0.271%
6,CCOC(=O)OC(C)OC1=C(C(=O)Nc2ccccn2)N(C)S(=O)(=O)c2ccccc21 (stereo unspecified),"-1.16% [at 26.4 µM, active compounds read high]"
7,C[N+](C)(C)CC(O)CC(=O)[O-] (stereo unspecified),"-0.0363% [at 26.4 µM, active compounds read high]"
8,Cc1cccc(C)c1OCC(C)N (stereo unspecified),"2.05% [at 26.4 µM, active compounds read high]"
9,CC1=NS(=O)(=O)c2cc(Cl)ccc2N1,"-1.97% [at 26.4 µM, active compounds read high]"
10,CC(C)NCC(O)c1ccc(NS(C)(=O)=O)cc1 (stereo unspecified),3.9%
11,CC[C@H]1OC(=O)[C@H](C)[C@@H](O[C@H]2C[C@@](C)(OC)[C@@H](O)[C@H](C)O2)[C@H](C)[C@@H](O[C@@H]2O[C@H](C)C[C@H](N(C)C)[C@H]2O)[C@](C)(OC)C[C@@H](C)C(=O)[C@H](C)[C@@H](O)[C@]1(C)O,1.68%
12,CC[C@H]1OC(=O)[C@H](C)[C@@H](O[C@H]2C[C@@](C)(OC)[C@@H](O)[C@H](C)O2)[C@H](C)[C@@H](O[C@@H]2O[C@H](C)C[C@H](N(C)C)[C@H]2O)[C@](C)(O)C[C@@H](C)C(=O)[C@H](C)[C@@H](O)[C@]1(C)O,"0.21% [at 26.4 µM, active compounds read high]"
13,NCCCNCCSP(=O)(O)O,"-1.6% [at 5.22 µM, active compounds read high]"
14,NS(=O)(=O)c1cc2c(cc1Cl)NC(C(Cl)Cl)NS2(=O)=O (stereo unspecified),"0.102% [at 26.4 µM, active compounds read high]"
15,CCOC(=O)[C@H](CCc1ccccc1)N[C@@H](C)C(=O)N1CCC[C@H]1C(=O)O,"-1.33% [at 26.4 µM, active compounds read high]"
16,COC(=O)[C@@H]1[C@H]2C[C@H]3c4[nH]c5ccccc5c4CCN3C[C@@H]2CC[C@@H]1O,"-0.0079% [at 26.4 µM, active compounds read high]"
17,Oc1cccc(O)c1O,0.12%
18,COc1cc(C(=O)NC2CCCNC2)cc(OC)c1OC (stereo unspecified),"0.0176% [at 26.4 µM, active compounds read high]"
19,CCN[C@@H]1C[C@H](N)[C@@H](OC2OC(CN)=CCC2N)[C@H](O)[C@H]1O[C@H]1OC[C@](C)(O)[C@H](NC)[C@H]1O (stereo partly specified),"-1.46% [at 0.217 µM, active compounds read high]"
20,O=C(O)CCNC(=O)c1ccccc1,"-1.33% [at 26.4 µM, active compounds read high]"

row,SMILES,activity change
1,CN1CCN(C(c2ccccc2)c2ccccc2)CC1,"-0.652% [at 26.4 µM, active compounds read high]"
2,CCCN(CCC)C(=O)C(CCC(=O)O)NC(=O)c1ccccc1 (stereo unspecified),"-1.75% [at 26.4 µM, active compounds read high]"
3,CNS(=O)(=O)Cc1ccc2[nH]cc(CCN(C)C)c2c1,"-0.365% [at 26.4 µM, active compounds read high]"
4,CCN(CC)CCNC(=O)c1cc(S(C)(=O)=O)ccc1OC,"-1.85% [at 26.4 µM, active compounds read high]"
5,CCOC(=O)[C@H](CCc1ccccc1)N[C@@H](C)C(=O)N1[C@H](C(=O)O)C[C@@H]2CCC[C@@H]21,"-0.777% [at 26.4 µM, active compounds read high]"
6,Nc1ccc(S(=O)(=O)NC(=O)c2ccccc2)cc1,"-0.707% [at 26.4 µM, active compounds read high]"
7,CN1CCN(c2c(F)cc3c(=O)c(C(=O)O)cn(CCF)c3c2F)CC1,"-0.6% [at 26.4 µM, active compounds read high]"
8,CCn1cc(C(=O)O)c(=O)c2cnc(N3CCCC3)nc21,"-1.43% [at 5.22 µM, active compounds read high]"
9,CCn1cc(C(=O)O)c(=O)c2cc(F)c(N3CCNCC3)cc21,"-1.81% [at 26.4 µM, active compounds read high]"
10,Cc1[nH]cnc1CN1CCc2c(c3ccccc3n2C)C1=O,"-0.77% [at 26.4 µM, active compounds read high]"
11,CC(C)(C)NCC(O)COc1cccc2c1C[C@H](O)[C@H](O)C2 (stereo partly specified),"0.706% [at 26.4 µM, active compounds read high]"
12,O=C(Oc1ccccc1C(=O)O)c1ccccc1O,"0.136% [at 26.4 µM, active compounds read high]"
13,C[n+]1ccccc1/C=N/O,"-0.591% [at 26.4 µM, active compounds read high]"
14,CC12CCC(CC1=O)C2(C)C (stereo unspecified),-1.96%
15,COC(=O)CCc1ccc(OCC(O)CNC(C)C)cc1 (stereo unspecified),"-1.68% [at 26.4 µM, active compounds read high]"
16,NCCCCCC(=O)O,"-1.6% [at 26.4 µM, active compounds read high]"
17,CCOc1cc(N)c(Cl)cc1C(=O)NCC1CN(Cc2ccc(F)cc2)CCO1 (stereo unspecified),"0.583% [at 26.4 µM, active compounds read high]"
18,CCCc1nn(C)c2c(=O)[nH]c(-c3cc(S(=O)(=O)N4CCN(C)CC4)ccc3OCC)nc12,"0.243% [at 26.4 µM, active compounds read high]"
19,Cc1ccc(S(=O)(=O)NC(=O)NN2CC3CCCC3C2)cc1 (stereo unspecified),"-0.339% [at 26.4 µM, active compounds read high]"
